Results reported in PubChem BioAssay (NCATS).
Results filed as inconclusive are left out. Active and inactive are the calls of the source. Calls follow the shape of the dose curve; as a rule, active = well fitted inhibition curve with a large enough effect; inconclusive = small, poorly fitted or top-dose-only effect; inactive = flat fitted curve, though single readings scatter.

Target: Tyrosyl-DNA phosphodiesterase 1 (Homo sapiens) (UniProt Q9NUW8)
Experiment: Confirmation Assay for Inhibitors of Tyrosyl-DNA Phosphodiesterase (TDP1) (AID 489007); also: nearly all actives have a fitted effect of over 40% in size
Settings: recombinant human TDP1 enzymatic activity, dose-response
From the text: Human tyrosyl-DNA phosphodiesterase I (Tdp1) is a rational anticancer target because this enzyme is involved in the repair of DNA lesions created by the trapping of human DNA topoisomerase I (Top1) following treatment by anticancer agents such as camptothecins. Recombinant Tdp1 was expressed and purified from E. coli in the laboratory (Anthony et al, Nucleic Acids Research, 2007, Vol. 35, 4474-4484). A Tdp1 DNA substrate bearing a 5' biotin and a 3' phospho-tyrosine was obtained by custom synthesis. This oligonucleotidic DNA substrate was subsequently coupled to a fluorescein isothiocyanate (FITC) group via the free amino group present on the phospho-tyrosine. Tdp1 was screened against the NCGC small molecule library using the AlphaScreen (AS) detection method in which a streptavidin donor AS bead is bound at the 5' end and an anti-FITC AS acceptor bead is bound at the 3' end of the DNA oligonucleotidic substrate. In the presence of Tdp1, the enzyme cleaves the tyrosine-FITC group, leaving a 3' end phosphate on the DNA substrate. This cleavage reaction results in a loss of signal in AS.
This BioAssay is a confirmation of followup compounds from primary TDP1 screen (AID:485290)
NIH Molecular Libraries Probe Production Network [MLPCN]
NIH Chemical Genomics Center [NCGC]
Assay Provider: Yves Pommier and Christophe Marchand, National Cancer Institute
Assay Title: qHTS Assay for Inhibitors of Tyrosyl-DNA Phosphodiesterase (TDP1)
[1] 3 ul of buffer is dispensed in columns 3 & 4 as negative control (no enzyme and maximum signal),
[2] 3 ul of enzyme (1 nM final) is dispensed in columns 1,2, 5-48,
[3] 1 ul of substrate (15 nM final) is dispensed throughout the plate,
[4] 1 ul of AS donor/acceptor bead mix (10 ug/ml final) is dispensed throughout the plate
3 ul of Tdp1 enzyme is dispensed to 1536-well Kalypsys black solid bottom plates. Compounds and controls (23 nl) are transferred via Kalypsys Pin Tool. The plates are incubated for 15 min at room temperature, and then 1 ul of substrate is added to start the reaction. After 5 min incubation at room temperature, 1 ul of AS donor/acceptor bead mix is added and the plates are further incubated for 10 min at room temperature. The detection is then performed on a PerkinElmer Envision reader.
Potency is read from the fitted curve at half-maximal effect.

Sequence of Tyrosyl-DNA phosphodiesterase 1 (Homo sapiens) (Q9NUW8 whole entry, looked up): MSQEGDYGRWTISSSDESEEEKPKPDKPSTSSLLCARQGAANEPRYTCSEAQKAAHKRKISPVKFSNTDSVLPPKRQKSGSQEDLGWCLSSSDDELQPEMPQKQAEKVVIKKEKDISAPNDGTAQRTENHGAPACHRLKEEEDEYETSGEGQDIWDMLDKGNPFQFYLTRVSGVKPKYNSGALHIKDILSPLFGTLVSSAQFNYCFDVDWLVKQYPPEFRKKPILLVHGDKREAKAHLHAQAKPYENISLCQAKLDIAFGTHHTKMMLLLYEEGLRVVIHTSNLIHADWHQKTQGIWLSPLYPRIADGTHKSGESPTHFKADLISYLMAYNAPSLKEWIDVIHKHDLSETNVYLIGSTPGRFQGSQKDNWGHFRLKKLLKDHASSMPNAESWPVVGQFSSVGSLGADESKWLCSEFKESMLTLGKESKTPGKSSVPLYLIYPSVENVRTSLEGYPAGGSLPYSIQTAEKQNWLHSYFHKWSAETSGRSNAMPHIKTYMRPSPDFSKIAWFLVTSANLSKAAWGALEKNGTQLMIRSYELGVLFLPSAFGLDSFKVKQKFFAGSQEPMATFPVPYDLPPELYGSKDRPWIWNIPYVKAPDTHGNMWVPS

Potency, active:
COc1ccc(OCc2cc(C(=O)O)c(C)o2)cc1 10 µM, O=C(O)CCC(=O)N(Cc1cccs1)Cc1cccs1 112 µM, O=C(O)/C=C/c1ccc([N+](=O)[O-])o1 50.1 µM, Cc1cc(C=O)c(C)n1-c1cccc(C(=O)O)c1 7.94 µM, O=C(O)CCCN1C(=O)/C(=C\c2ccco2)SC1=S 2.82 µM, O=C(O)c1cccc(-n2cccc2/C=C2/NC(=O)N(Cc3ccccc3F)C2=O)c1 8.91 µM, COc1ccc(-n2cccc2/C=C2\C(=N)N3N=C(c4ccco4)SC3=NC2=O)cc1 14.1 µM, COc1ccc(-n2c(NC(=O)c3ccc(Br)o3)c(C#N)c3nc4ccccc4nc32)cc1 100 µM, Cc1ccc(S(=O)(=O)N2CCCCC2)cc1C(=O)Nc1ccc(S(=O)(=O)Nc2ncccn2)cc1 14.1 µM, COc1ccc(S(=O)(=O)N2Cc3ccccc3CC2C(=O)O)cc1 (stereo not given) 12.6 µM, Cc1ccc(C(=O)O)cc1-c1ccc(/C=C2/NC(=O)N(c3ccccc3)C2=O)o1 7.08 µM, O=C(CSc1nnc(SCc2ccccc2)s1)N/N=C/c1c[nH]c2ccccc12 4.47 µM, CC(=C/C(=O)O)/C=C/c1ccc(Cl)o1 39.8 µM, O=C(CSc1nc(NS(=O)(=O)c2ccccc2)cc(=O)[nH]1)Nc1ccc(Cl)cc1 22.4 µM, COc1ccc(N2Cc3cccc(C(=O)N4CCN(C(=O)c5ccco5)CC4)c3C2=O)cc1 7.08 µM, CCc1oc(C(=O)O)cc1COC 31.6 µM, Cc1cc(C(=O)O)ccc1-c1ccc(/C=C2\NC(=O)N(Cc3ccc(F)cc3)C2=O)o1 4.47 µM, Fc1ccc(C2CC(c3cccs3)=NN2c2ccccc2)cc1 (stereo not given) 15.8 µM, O=C(N/N=C/c1ccc2c(c1)OCO2)c1cc2ccccc2o1 12.6 µM, O=C1CCCC(O)=C1N=Nc1ccc(C(=O)O)cc1 1.41 µM, O=C(CCc1n[nH]c(=O)[nH]c1=O)N/N=C/c1ccco1 31.6 µM, COc1ccc(/C=N/N=C2/NC(=O)C(CC(=O)O)S2)cc1OCc1ccc(Cl)cc1Cl (stereo not given) 39.8 µM, O=c1c2nc(Br)n([C@@H]3O[C@@H]4CO[P@@](O)(=S)O[C@H]4[C@H]3O)c2nc2[nH]c(-c3ccccc3)cn12 12.6 µM, O=S(=O)(O)c1ccc2c(c1)-c1nc-2nc2[nH]c(nc3nc(nc4[nH]c(n1)c1ccc(S(=O)(=O)O)cc41)-c1ccc(S(=O)(=O)O)cc1-3)c1ccc(S(=O)(=O)O)cc21 0.0282 µM, COc1ccc(N2Cc3cccc(C(=O)O)c3C2=O)cc1 2.51 µM, O=C(O)C1C2C=CC(C2)C1C(=O)NCCc1ccncc1 (stereo not given) 100 µM, S=c1[nH]nc(-c2cccnc2)n1/N=C/c1ccc(Br)s1 63.1 µM, CS(=O)(=O)C1=NSC2=NC(=O)/C(=C\c3cccn3-c3ccc(Cl)cc3)C(=N)N21 5.01 µM, CC1=CCC(C(=O)O)C(C(=O)Nc2ccc(-c3nc4ccc(C)cc4s3)cc2)C1 (stereo not given) 31.6 µM, C=C(C)C(=O)Nc1cccc(C2=NOC3(C2)C[C@H](C(N)=O)N(C(=O)COc2ccc(Cl)cc2)C3)c1 (stereo not given in full) 12.6 µM, Cc1ccc(S(=O)(=O)N(CC(=O)O)Cc2ccco2)cc1 20 µM, Cc1nc(SCC(=O)O)c(C#N)c2c1CCCC2 8.91 µM, Cc1nnc(NC(=O)CSc2ccc(-c3ccco3)nn2)s1 14.1 µM, O=C(O)c1cccc(-n2cccc2/C=C2/NC(=O)N(c3ccc(Cl)cc3)C2=O)c1 1.62 µM, Cn1nnnc1SCC(=O)Nc1ccccn1 7.08 µM, O=C(O)CNC(=O)CC1S/C(=N/N=C2/NC(=O)CS2)NC1=O (stereo not given) 89.1 µM, CCN(c1ccccc1)S(=O)(=O)c1cc(C(=O)O)ccc1C 12.6 µM, Cc1ccc(NC(=O)CN2C(=O)N/C(=C/c3cccn3-c3ccc(C(=O)O)cc3)C2=O)cc1 0.282 µM, CN(C)c1nc(-c2ccccc2)c2cnn(Cc3ccccc3)c2n1 63.1 µM, CCOc1ccc(N=Cc2c(C)[nH]n(-c3nc4ccccc4[nH]3)c2=O)cc1 31.6 µM
